Data published in PubChem BioAssay (EPA / NIEHS).
Active and inactive are the calls of the source. Rule for the calls: active = hit-call score of the fitted dose curve at least 0.9, where 1 is the maximum; inactive = score below 0.9.

Experiment: ATG_TGFb_CIS: Attagene CIS-FACTORIAL HepG2 Assay for human Transforming Growth Factor (TGF) (AID 2282967)
Details: HepG2 Attagene CIS TGFb reporter, mRNA transcription; actives raise or lower the signal
Method: ATG_CIS is a cell-based, multiplexed-readout assay that uses HepG2, a human liver cell line, with measurements taken at 24 hours after chemical dosing in a 24-well plate.ATG_TGFb_CIS is one of 52 assay component(s) measured or calculated from the ATG_CIS assay. It is designed to make measurements of mRNA induction, a form of inducible reporter, as detected with fluorescence intensity signals by Reverse transcription polymerase chain reaction (RT-PCR) and Capillary electrophoresis technology.Data from the assay component ATG_TGFb_CIS was analyzed into 1 assay endpoint. This assay endpoint, ATG_TGFb_CIS, was analyzed with bidirectional fitting relative to DMSO as the negative control and baseline of activity. Using a type of inducible reporter, measures of mRNA for gain or loss-of-signal activity can be used to understand the reporter gene at the transcription factor-level as they relate to the gene TGFB1. Furthermore, this assay endpoint can be referred to as a primary readout, because this assay has produced multiple assay endpoints where this one serves a reporter gene function. To generalize the intended target to other relatable targets, this assay endpoint is annotated to the growth factor intended target family, where the subfamily is transforming growth factor beta.
Human liver HepG2 cells are transiently transfected with multiple reporter transcription units (MRTUs) in 6-well plates using FuGene 6 reagent (Roche; 3 ml FuGene/1 mg DNA). The MRTU constructs are regulated by a cis-regulating element (promoter). […] A major difference between the CIS and TRANS system is that in CIS activities of endogenous TFs are measured, whereas the TRANS assay evaluates changes in activities of exogenous, chimeric NR-Gal4 proteins. […] At the end of 24 hour incubation, total RNA was isolated using TriZol reagent (Invitrogen). The isolated RNA is then reverse-transcribed using oligo(dT) primer and Mo-MLV reverse transcriptase (Invitrogen) with DNAse I (Ambion) treatment for 30 min. The one-tenth of the produced cDNA was amplified by PCR using Taq DNA polymerase (Invitrogen) and two reporter sequence-specific primers. The PCR products were fluorescently labeled by primer extension with 6-arboxyfluorescein (6-FAM) 5'-labeled reporter sequence-specific primer (2 min at 95 C, 20 s at 68 C and 10 min at 72 C) and these products were digested with 5U of HpaI (New England Biolabs) for 2h at 37 C. The fragments were purified using Qiaquick PCR columns (Qiagen), analyzed on an ABI 3130xL genetic analyzer (Applied Biosystems) with peak positions identified by using a set of X-rhodamine (ROX)-labeled MapMarker1000 molecular weight standards (BioVentures). The raw capillary electrophoresis data was processed using Attagraph software (Attagene).

outcome, inactive:
CCN(CC)c1ccc(C(=O)c2ccccc2C(=O)O)c(O)c1
CC1=NN(c2cc(S(=O)(=O)O)ccc2Cl)C(=O)C1N=Nc1ccccc1 (stereo not given)
O=c1c2ccccc2oc2ccccc12
CCOC(=O)c1ccccc1C(=C1C=C(Br)C(=O)C(Br)=C1)c1cc(Br)c(O)c(Br)c1
CCCCCCOC(=O)C(C)CC (stereo not given)
Cc1cnc(NC(=O)C2=C(O)c3ccccc3S(=O)(=O)N2C)s1
CCCCCCCCCCCCCCCC[N+](C)(C)CC
CC(C)C(=O)C(C)C
CCO[Si](C)(OCC)OCC
CCCCCC/C=C\CCCCCCCC(=O)O
CCOCC(=O)O
C=C(C)C(=O)OCCO
CCC(C)(C)C1CCCCC1OC(C)=O (stereo not given)
CC(=O)OC(C)C
CC/C=C\CCOC(=O)CCCCC
CC(C)CCCCCOC(=O)CCS
Cc1ccc(C2OC[C@@H]3OC(c4ccc(C)cc4)O[C@H]([C@H](O)CO)[C@@H]3O2)cc1 (stereo not given in full)
CC(C)CCCC(C)CC=O (stereo not given)
CC(C)c1ccc2c(c1)CC[C@H]1[C@](C)(CN)CCC[C@]21C
CC(C)(C)c1ccc(OC(=O)c2ccccc2O)cc1
O=Nc1ccc(O)cc1
c1ccc2c(c1)ccc1cc3c(ccc4ccccc43)cc12
Nc1ccc(-c2ccc(F)cc2)cc1
CCc1nccnc1C
COC(=O)c1cc(Cl)ccc1[N+](=O)[O-]
Cc1cccc(C(=O)O)c1
ON(Cc1ccccc1)Cc1ccccc1
CCCCCCCC/C=C\CCCCCCCC(=O)O
CCCCCC(C)O (stereo not given)
CCCCCCCC[N+](C)(CCCCCCCC)CCCCCCCC
CC(C)c1ccc2cc(C(C)C)ccc2c1
O=[N+]([O-])C1(Br)COCOC1
COc1ccc(NC(C)=O)cc1N
C=C(C)[C@@H]1CCC2=CCC[C@@H](C)[C@]2(C)C1
CCN(CCC#N)c1ccc(N=Nc2c(Cl)cc([N+](=O)[O-])cc2Cl)cc1
CC1(C)O[C@@H]2C[C@H]3[C@@H]4C[C@H](F)C5=CC(=O)CC[C@]5(C)[C@H]4[C@@H](O)C[C@]3(C)[C@]2(C(=O)CO)O1
O=C(c1ccc(O)cc1)c1ccc(O)cc1O
FC(F)=C(F)OC(F)(F)C(F)(F)C(F)(F)F
O=C1c2cccc(O)c2C(=O)c2c(O)cc(CO)cc21

AC50, active:
O=C(Cl)c1cc(C(=O)Cl)cc(C(=O)Cl)c1 132 µM
